Results as given in PubChem BioAssay (EPA / NIEHS).
Activity calls are given as the source filed them. The calls were made as follows: active = hit-call score of the fitted dose curve at least 0.9, where 1 is the maximum; inactive = score below 0.9.

Tests used:
[1] = ATG_CRE_CIS: Attagene CIS-FACTORIAL HepG2 Assay for human cAMP Responsive Element (CRE) binding protein 3 (AID 2282926); conditions: HepG2 CRE cis-reporter, Attagene multiplexed mRNA; actives raise or lower the signal
How it was run: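 HepG2 cells transiently transfected with cis-element-driven multiple reporter transcription units; CRE reporter mRNA measured 24 h after dosing by RT-PCR, 6-FAM labelling, HpaI digestion and capillary electrophoresis. Bidirectional fit versus DMSO baseline.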

[2] = target: CCAAT/enhancer-binding protein beta (Homo sapiens) (UniProt P17676); experiment: ATG_C_EBP_CIS: Attagene CIS-FACTORIAL HepG2 Assay for human CCAAT/Enhancer Binding Protein (C/EBP) beta (AID 2282927); conditions: HepG2 Attagene cis-factorial transcription factor reporter; actives raise or lower the signal
How it was run: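 Endogenous transcription factor activity in human liver HepG2 cells is inferred from induction of a CEBPB-linked reporter mRNA. Exposure lasts 24 h; activity is fitted in both directions relative to DMSO.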

[3] = ATG_CMV_CIS: Attagene CIS-FACTORIAL HepG2 Assay for human CMV (Internal Marker) (AID 2282928); conditions: HepG2 CMV promoter reporter, transcription factor profiling; actives raise or lower the signal;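 also: endpoint acts as a background internal control marker rather than a target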
How it was run: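 After transient transfection of HepG2 with reporter transcription units driven by cis-regulatory promoters, cells receive test chemical for 24 h. Labeled reporter amplicons, digested with HpaI, are sized and quantified by capillary electrophoresis against DMSO.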

[4] = ATG_DR4_LXR_CIS: Attagene CIS-FACTORIAL HepG2 Assay for human Liver X Receptor (LXR), DR4 submotif (AID 2282929); conditions: HepG2 Attagene DR4 cis-reporter, mRNA transcription; actives raise or lower the signal
How it was run: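 Transiently transfected HepG2 liver cells; cis-regulated reporters; 24 h dosing. RT-PCR plus CE read-out of reporter mRNA. DMSO baseline, bidirectional curve fitting.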

[5] = target: Aryl hydrocarbon receptor (Homo sapiens) (UniProt P35869); experiment: ATG_Ahr_CIS: Attagene CIS-FACTORIAL HepG2 Assay for human Aryl Hydrocarbon Receptor (Ahr) (AID 2282930); conditions: HepG2 AhR cis-factorial reporter transcription; actives raise or lower the signal
How it was run: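 Transient MRTU transfection of HepG2 → 24 h compound exposure → total RNA, oligo(dT) RT → PCR, 6-FAM extension, HpaI cut → CE fluorescence. DMSO = baseline; bidirectional curve fit.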

[6] = ATG_AP_1_CIS: Attagene CIS-FACTORIAL HepG2 Assay for human Activator Protein 1 (AP-1) (AID 2282931); conditions: HepG2 Attagene cis-factorial AP-1 reporter mRNA; actives raise or lower the signal
How it was run: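 We transfected HepG2 cells transiently with a set of cis-regulated reporter transcription units, dosed them for 24 h, and quantified reporter mRNA via RT-PCR and capillary electrophoresis, scoring gain or loss of signal relative to DMSO.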

[7] = ATG_AP_2_CIS: Attagene CIS-FACTORIAL HepG2 Assay for human Activator Protein 2 (AP-2) (AID 2282932); conditions: HepG2 AP-2 cis-reporter, Attagene transcription factor profiling; actives raise or lower the signal
How it was run: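 Step one: transient transfection of HepG2 with reporter transcription units. Step two: 24 h chemical exposure. Step three: RNA extraction, RT-PCR, labelled fragment analysis by capillary electrophoresis; DMSO serves as baseline.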

[8] = ATG_BRE_CIS: Attagene CIS-FACTORIAL HepG2 Assay for human Bone Morphogenetic Protein (BMP) Response Element (BRE) (AID 2282933); conditions: HepG2 BMP response element reporter, Attagene transcription factor profiling; actives raise or lower the signal
How it was run: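 After a 24 h chemical treatment, transiently transfected HepG2 cells were lysed for RNA; reporter transcripts were quantified by fluorescent RT-PCR and capillary electrophoresis, normalised to DMSO.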

[9] = target: Retinoic acid receptor alpha (Homo sapiens) (UniProt P10276); experiment: ATG_DR5_RAR_CIS: Attagene CIS-FACTORIAL HepG2 Assay for human Retinoic Acid Receptor Alpha (RARE), DR5 submotif (AID 2282934); conditions: HepG2 Attagene cis-factorial RARE DR5 reporter, mRNA; actives raise or lower the signal;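 as to AC50: reporter responds to endogenous RAR alpha beta and gamma in HepG2 not RARA alone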
How it was run: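 Transient MRTU transfection of HepG2; 24 h compound treatment; TriZol RNA, oligo(dT) RT, PCR, FAM labelling, capillary electrophoresis. Bidirectional fit vs DMSO. Endogenous TF activity at DR5 RARE.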

[10] = target: Transcription factor E2F1 (Homo sapiens) (UniProt Q01094); experiment: ATG_E2F_CIS: Attagene CIS-FACTORIAL HepG2 Assay for human E2F Transcription Factor 1 (AID 2282935); conditions: HepG2 Attagene cis-reporter, E2F reporter RNA transcripts; actives raise or lower the signal
How it was run: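 Total RNA from 24 h-treated, reporter-transfected HepG2 cells undergoes DNase I treatment, oligo(dT) reverse transcription, PCR and 6-FAM primer extension before capillary electrophoresis.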

Measured: AC50

Sequence of CCAAT/enhancer-binding protein beta (Homo sapiens) (P17676 whole entry, looked up): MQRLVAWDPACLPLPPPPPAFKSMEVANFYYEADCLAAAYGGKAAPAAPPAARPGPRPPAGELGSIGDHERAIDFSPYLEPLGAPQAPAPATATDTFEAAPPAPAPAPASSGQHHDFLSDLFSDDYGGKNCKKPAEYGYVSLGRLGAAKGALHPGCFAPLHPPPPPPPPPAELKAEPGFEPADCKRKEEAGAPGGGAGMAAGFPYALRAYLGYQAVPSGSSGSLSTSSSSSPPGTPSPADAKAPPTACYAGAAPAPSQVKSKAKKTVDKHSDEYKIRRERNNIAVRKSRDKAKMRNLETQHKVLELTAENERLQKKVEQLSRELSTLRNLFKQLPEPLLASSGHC
Sequence of Transcription factor E2F1 (Homo sapiens) (Q01094 whole entry, looked up): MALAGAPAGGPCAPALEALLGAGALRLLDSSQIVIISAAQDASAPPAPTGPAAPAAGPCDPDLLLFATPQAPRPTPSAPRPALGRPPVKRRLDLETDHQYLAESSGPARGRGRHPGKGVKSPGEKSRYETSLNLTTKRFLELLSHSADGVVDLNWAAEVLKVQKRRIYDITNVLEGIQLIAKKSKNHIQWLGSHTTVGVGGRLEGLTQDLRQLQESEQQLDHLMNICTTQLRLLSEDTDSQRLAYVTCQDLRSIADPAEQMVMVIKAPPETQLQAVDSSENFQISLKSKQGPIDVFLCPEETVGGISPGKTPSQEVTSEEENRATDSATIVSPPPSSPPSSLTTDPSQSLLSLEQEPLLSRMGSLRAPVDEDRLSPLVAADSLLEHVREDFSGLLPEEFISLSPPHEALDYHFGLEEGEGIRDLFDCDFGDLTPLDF
Sequence of Aryl hydrocarbon receptor (Homo sapiens) (P35869 whole entry, looked up): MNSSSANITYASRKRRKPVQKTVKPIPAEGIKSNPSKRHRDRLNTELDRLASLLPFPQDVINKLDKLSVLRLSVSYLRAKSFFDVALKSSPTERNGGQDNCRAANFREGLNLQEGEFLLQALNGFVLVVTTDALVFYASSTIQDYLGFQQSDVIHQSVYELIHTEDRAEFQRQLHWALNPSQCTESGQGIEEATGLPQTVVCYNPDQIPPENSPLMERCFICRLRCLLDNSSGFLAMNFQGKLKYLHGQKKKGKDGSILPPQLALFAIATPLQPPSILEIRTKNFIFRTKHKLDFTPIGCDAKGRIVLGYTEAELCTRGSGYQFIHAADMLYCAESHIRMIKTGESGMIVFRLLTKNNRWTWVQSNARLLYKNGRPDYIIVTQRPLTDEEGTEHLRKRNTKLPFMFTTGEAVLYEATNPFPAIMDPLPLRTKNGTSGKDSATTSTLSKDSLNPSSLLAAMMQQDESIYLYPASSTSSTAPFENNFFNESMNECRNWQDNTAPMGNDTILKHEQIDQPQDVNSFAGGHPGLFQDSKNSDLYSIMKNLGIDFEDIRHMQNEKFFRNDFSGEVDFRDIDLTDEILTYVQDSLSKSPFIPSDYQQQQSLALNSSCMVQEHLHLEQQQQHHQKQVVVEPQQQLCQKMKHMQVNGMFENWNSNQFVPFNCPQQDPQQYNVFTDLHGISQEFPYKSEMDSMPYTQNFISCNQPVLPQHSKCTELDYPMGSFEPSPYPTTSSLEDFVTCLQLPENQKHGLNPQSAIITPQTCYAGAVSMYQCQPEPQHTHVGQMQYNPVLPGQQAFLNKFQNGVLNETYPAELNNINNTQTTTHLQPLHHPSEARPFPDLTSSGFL
Sequence of Retinoic acid receptor alpha (Homo sapiens) (P10276 whole entry, looked up): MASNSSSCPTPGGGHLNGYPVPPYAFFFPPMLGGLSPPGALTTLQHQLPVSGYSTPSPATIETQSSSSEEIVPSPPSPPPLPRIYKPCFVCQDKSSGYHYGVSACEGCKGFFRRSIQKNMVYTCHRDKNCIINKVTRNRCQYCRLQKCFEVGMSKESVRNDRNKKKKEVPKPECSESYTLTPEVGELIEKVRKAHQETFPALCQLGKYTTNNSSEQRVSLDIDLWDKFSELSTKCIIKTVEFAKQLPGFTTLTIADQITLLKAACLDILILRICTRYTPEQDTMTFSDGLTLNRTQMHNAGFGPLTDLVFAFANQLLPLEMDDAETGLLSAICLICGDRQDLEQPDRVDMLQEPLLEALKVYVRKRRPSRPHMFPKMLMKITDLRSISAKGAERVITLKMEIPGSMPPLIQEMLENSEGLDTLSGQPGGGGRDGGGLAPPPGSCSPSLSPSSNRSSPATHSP

Nc1ccc2c(O)cc(S(=O)(=O)O)cc2c1
active: [5] 25.9 µM
inactive: all other assays above

NC1CCCCC1N (stereo not given)
inactive: all assays above

C1CCCCC1
inactive: all assays above

OCCOCCN1CCN(C2=Nc3ccccc3Sc3ccccc32)CC1
active: [3] 135 µM | [5] 113 µM
inactive: all other assays above

CC(=O)CC(=O)Nc1ccc(C)cc1C
inactive: all assays above

C=C1C[C@]23C[C@@]1(O)CC[C@H]2[C@@]12C=C[C@H](O)[C@@](C)(C(=O)O1)[C@H]2[C@@H]3C(=O)O
inactive: all assays above

CC(=O)Nc1ccc(C(=O)CCl)cc1
active: [1] 7.97 µM | [4] 12.9 µM | [6] 56.5 µM | [7] 7.19 µM
inactive: all other assays above

Cc1cc(S(=O)(=O)O)ccc1N=Nc1c(O)ccc2ccccc12
active: [5] 2.32 µM
inactive: all other assays above

Cc1ccc2c(c1)C(=O)OC2=O
inactive: all assays above

CCCC(O)C(O)CO (stereo not given)
active: [5] 0.16 µM
inactive: all other assays above

C=C(C#N)C(=O)OCC
active: [2] 154 µM | [4] 158 µM
inactive: all other assays above

C=CCCC(=O)/C=C/C1C(C)=CCCC1(C)C (stereo not given)
active: [3] 140 µM | [4] 175 µM | [5] 53.2 µM | [6] 121 µM
inactive: all other assays above

CCCCCCCCSCCO
active: [1] 100 µM | [2] 100 µM | [3] 100 µM | [4] 148 µM
inactive: all other assays above

C=C(C)C(=O)OCCOCCOCCOC(=O)C(=C)C
inactive: all assays above

CCOc1ccc(NC(=O)CC(C)O)cc1 (stereo not given)
inactive: all assays above

CCCCCCC(O)CCCCCCCCCCC(=O)O (stereo not given)
inactive: all assays above

COC(=O)c1ccc([N+](=O)[O-])cc1
inactive: all assays above

CN(C)CCOc1ccc(/C(=C(/CCCl)c2ccccc2)c2ccccc2)cc1
active: [4] 1.99 µM
inactive: all other assays above

C=Cc1ccncc1
active: [2] 26.2 µM | [3] 100 µM | [9] 27 µM
inactive: all other assays above

CN(C)CCOC(C)(c1ccccc1)c1ccccn1 (stereo not given)
inactive: all assays above

C[C@@H]1CCN(C(=O)[C@H](CCCN=C(N)N)NS(=O)(=O)c2cccc3c2NC[C@H](C)C3)[C@@H](C(=O)O)C1
inactive: all assays above

COC(C)(C)CC(C)=O
inactive: all assays above

C=Cc1ccc(C)cc1
inactive: all assays above

Cc1ccc(S(N)(=O)=O)cc1
inactive: all assays above

O=[N+]([O-])c1cccc(Cl)c1
inactive: all assays above

Cc1ncc([N+](=O)[O-])n1CCO
inactive: all assays above

C=C[Si]1(C)O[Si](C)(C=C)O[Si](C)(C=C)O[Si](C)(C=C)O1 (stereo not given)
active: [3] 51.7 µM | [4] 4.46 µM | [6] 36.1 µM
inactive: all other assays above

CC1(C)O[C@@H]2[C@@H](CO[C@@]3(COS(N)(=O)=O)OC(C)(C)O[C@@H]23)O1
inactive: all assays above

C#CC(C)N(C)C(=O)Nc1ccc(Cl)cc1 (stereo not given)
inactive: all assays above

Nc1ccc(Cl)c([N+](=O)[O-])c1
inactive: all assays above

NCCNc1cccc2ccccc12
active: [1] 170 µM | [2] 169 µM | [5] 7.19 µM | [7] 100 µM
inactive: all other assays above

O=C(O)COCC(=O)O
inactive: all assays above

COc1cc([C@@H]2c3cc4c(cc3[C@@H](O[C@@H]3O[C@@H]5CO[C@@H](C)O[C@H]5[C@H](O)[C@H]3O)[C@H]3COC(=O)[C@H]23)OCO4)cc(OC)c1O
inactive: all assays above

COc1ccc(OC)c(N=Nc2c(O)ccc3ccccc23)c1
active: [5] 0.51 µM
inactive: all other assays above

CC(C)CCCCCCc1ccc(OCCOCCO)cc1
inactive: all assays above

COC(=O)c1cccnc1
inactive: all assays above

C/C=C(\C)C(=O)OCCc1ccccc1
inactive: all assays above

C=C1CC[C@H](O)C/C1=C/C=C1\CCC[C@]2(C)[C@@H]([C@H](C)/C=C/[C@H](C)C(C)C)CC[C@@H]12
active: [6] 30.3 µM | [9] 39.8 µM
inactive: all other assays above

CC(C)(C)C1=CC(=O)C(C(C)(C)C)=CC1=O
active: [3] 87.6 µM | [4] 50 µM | [9] 26.8 µM
inactive: all other assays above

CC1(C)O[C@@H]2C[C@H]3[C@@H]4CCC5=CC(=O)C=C[C@]5(C)[C@@]4(F)[C@@H](O)C[C@]3(C)[C@]2(C(=O)CO)O1
active: [5] 0.082 µM
inactive: all other assays above

C=C(C)C(=O)OCCOC1CC2CC1C1C=CCC21 (stereo not given)
inactive: all assays above

CCCCC(CC)C(=O)OC(C)C (stereo not given)
inactive: all assays above

CCCCCCCCCCCCS(=O)(=O)Cl
inactive: all assays above

CCCC(C)=O
inactive: all assays above

CC(=O)CC(=O)Nc1ccccc1
inactive: all assays above

CN1CCOCC1
inactive: all assays above

CCCCCCCCCCCCCCN(CCO)CCO
active: [4] 13.8 µM
inactive: all other assays above

C=COCCOCCOC=C
inactive: all assays above
